# Screening data deposited in PubChem by National Center for Advancing Translational Sciences (NCATS).
# VP16 counter: VP16 counterscreen qHTS for inhibitors of ROR gamma transcriptional activity; Drosophila S2 Gal4-VP16 UAS-luciferase, luminescence, 20 h; AID 2546, 2010; Potency, µM (series often up to 53.6 µM), usual class: inhibitors; 310,000 compounds, 3.5% hits;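 further: Gal4-VP16 expression switched on by copper sulfate through the metallothionein promoter; nearly all actives have a fitted effect of over 50% in size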
# DT40 TDP1 no CPT: qHTS for Inhibitors of human tyrosyl-DNA phosphodiesterase 1 (TDP1): qHTS in cells in absence of CPT. AID 686978, 2013. Potency, µM (titrated, usually from 46.2 µM), actives largely listed as inhibitors. 420,000 compounds, 15% hits. DT40 Tdp1-/- hTDP1 cells, no CPT, ATP luminescence, 48 h; further: nearly all actives have a fitted effect of over 55% in size
#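 Chicken DT40 Tdp1-/- cells stably complemented with human TDP1 were seeded at 400 cells/well with DMSO in place of 20 nM camptothecin. After compound pinning, cells grew at least 48 hr at 37 °C; viability read by CellTiter-Glo luminescence.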
# DT40 TDP1 CPT: qHTS for Inhibitors of human tyrosyl-DNA phosphodiesterase 1 (TDP1): qHTS in cells in presence of CPT. AID 686979, 2013. Potency, µM (titrated, usually from 46.2 µM), actives largely listed as inhibitors. chicken DT40 Tdp1-/-;hTDP1 cells + 20 nM CPT, ATP luminescence, 48 h. 420,000 compounds, 12% hits; further: nearly all actives have a fitted effect of over 55% in size
#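 Cell growth measured by CellTiter-Glo luminescence after a minimum 48 h, 37 C compound exposure with 20 nM CPT in Tdp1-knockout DT40 cells stably expressing hTDP1, seeded 400/well; qHTS titration format.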
# RORgamma inh: qHTS for inhibitors of ROR gamma transcriptional activity. Nuclear receptor ROR-gamma (Mus musculus), P51450. Drosophila S2 Gal4-RORgamma UAS-luciferase reporter, 20 h. Potency, µM (top dose mostly 53.6 µM), actives largely listed as inhibitors. 310,000 compounds, 5.4% hits; further: nearly all actives have a fitted effect of over 60% in size
# Target sequence (P51450 whole entry, looked up, the tested form may be a part): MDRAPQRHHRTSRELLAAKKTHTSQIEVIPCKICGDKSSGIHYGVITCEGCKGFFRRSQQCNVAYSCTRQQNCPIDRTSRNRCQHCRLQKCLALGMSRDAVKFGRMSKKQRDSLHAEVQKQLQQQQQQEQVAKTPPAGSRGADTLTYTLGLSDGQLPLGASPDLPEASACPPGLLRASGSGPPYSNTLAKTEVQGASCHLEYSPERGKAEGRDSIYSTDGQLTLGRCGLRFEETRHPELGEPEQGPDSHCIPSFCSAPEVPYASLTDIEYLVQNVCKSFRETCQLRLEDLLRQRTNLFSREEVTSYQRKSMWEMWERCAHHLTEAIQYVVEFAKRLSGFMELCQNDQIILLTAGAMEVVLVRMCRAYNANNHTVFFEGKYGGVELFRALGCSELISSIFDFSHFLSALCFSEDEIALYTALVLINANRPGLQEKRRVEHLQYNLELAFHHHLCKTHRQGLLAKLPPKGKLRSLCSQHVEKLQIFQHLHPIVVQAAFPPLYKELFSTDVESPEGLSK
#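 Using a luciferase readout, inhibitors were identified by reduced reporter activity in Drosophila cells coexpressing a copper-inducible Gal4–ROR gamma fusion and UAS-driven Photinus luciferase, incubated 20 hr after 700 uM copper sulfate.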
# TDP1 block: qHTS Assay for Inhibitors of Tyrosyl-DNA Phosphodiesterase (TDP1). Tyrosyl-DNA phosphodiesterase 1 (Homo sapiens), Q9NUW8. recombinant TDP1, AlphaScreen DNA substrate cleavage. Potency, µM (series often up to 130 µM), actives largely listed as inhibitors. 350,000 compounds, 0.28% hits; further: nearly all actives have a fitted effect of over 40% in size
#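 Recombinant human Tdp1 (E. coli-expressed, 1 nM final) preincubated with compounds 15 min at room temperature, then 5'-biotin/3'-phosphotyrosine-FITC DNA substrate (15 nM final) added for 5 min. AlphaScreen beads (10 ug/ml final) added 10 min; cleavage lowers signal.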
# A number is an active result; . = inactive; ? = inconclusive; / = no result shown; ! = not confirmed by another sample; [ ] = dose if it differs, or a comment. Sampled rows, rich in hits. Any-hit rate of the full collection: about 19%. The call rests on the fitted dose curve; in most records, active means well fitted curve in the direction sought with a large enough effect; inconclusive means small, poorly fitted or top-dose-only effect, or another doubt; inactive means no such curve, though single readings can be large; an effect the other way counts as inactive or inconclusive.
SMILES,VP16 counter,DT40 TDP1 no CPT,DT40 TDP1 CPT,RORgamma inh,TDP1 block
Cc1cccc(C#Cc2ccccc2)n1,?,30µM!,?,14µM,.
CCN(c1ccc(C)cc1)S(=O)(=O)c1nnc(NC(=O)C2CCCCC2)s1,/,10.3µM,?,/,.
C/C=C(\C)C(=O)N[C@@H](C)CN1C2=NC[C@H](C(C)C)N2C[C@H]1Cc1ccc(OC)cc1,.,.,.,.,.
O=C(NCc1cccnc1)C1CCN(Cc2cc3ccccc3n2Cc2cccc(Cl)c2)CC1,/,18µM,?,/,.
CCOC(=O)N1CCN(S(=O)(=O)c2ccc3c4c(cccc24)C(=O)N3)CC1,.,.,.,.,.
CCN(CC(=O)Nc1ccccc1OC)C(=O)c1cccc(-n2cccc2)c1,.,.,.,.,.
COc1ccc(C2CC(c3ccc(OC)c(OC)c3)=NN2C(=O)c2ccccc2)cc1 (stereo not given),.,.,.,.,/
COC(=O)c1cc(CSc2nc3ccc(C)cc3[nH]2)oc1C,?,18.4µM,16.4µM,.,.
CC1CCCCC1NC(=O)COc1cccnc1[N+](=O)[O-] (stereo not given),/,.,.,/,.
Cc1cc(=O)oc2cc(OCC(=O)N3CCOCC3)ccc12,.,.,.,.,.
COc1ccc(C(=O)Nc2nc3ccccc3n2CCOc2ccc(Cl)cc2)cc1,/,13µM,?,/,/
CCc1cccc(NC(=O)C2CCCN(S(=O)(=O)c3cnc[nH]3)C2)c1 (stereo not given),.,.,.,.,.
CC(C)(C)NC(=O)C(=O)NNC(=O)c1ccco1,.,.,.,.,.
O=C(Nc1ccc(NC(=O)C2CCCCC2)nc1)c1cccs1,.,12µM,?,.,.
Cc1cc(Br)c(S(=O)(=O)NCc2ccncc2)cc1C,/,7.31µM,5.8µM,/,.
COc1ccccc1-c1noc(-c2ccc(N3CCN(c4ccccc4)CC3)c([N+](=O)[O-])c2)n1,/,13µM,23µM,/,.
CC(C)C(NC(=O)Nc1ccccc1)C(=O)Nc1cccc(S(=O)(=O)N(C)C)c1 (stereo not given),.,?,.,.,.
CCn1cnc2sc(C(=O)N3CCN(Cc4ccc5c(c4)OCO5)CC3)c(C)c2c1=O,.,/,/,.,.
COc1ccc(Cn2ccnc2SCC(=O)NCc2ccccc2)cc1,/,?,16µM,/,.
O=C1c2ccccc2C(Nc2ccccc2)N1Cc1ccc2c(c1)OCO2 (stereo not given),.,.,.,.,/
Cc1nn2c(-c3cccc(NC(=O)CN4CCOCC4)c3)nnc2c2ccccc12,/,12.6µM,29.1µM,/,/
Cc1cccc(NC(=O)Cn2c(=O)oc3cc(S(=O)(=O)NC4CCCC4)ccc32)c1,/,?,?,/,.
N=c1oc2cc(O)ccc2cc1C(=O)Nc1ccc(Cl)cc1,2µM,.,?,2.2µM,/
Cn1nnnc1SCc1ccc(CSc2nnnn2C)cc1,.[10 µM],.,.,.,.
COc1ccc(NC(=S)NC(=O)c2ccccc2)cn1,/,.,.,/,.
SMILES,VP16 counter,DT40 TDP1 no CPT,DT40 TDP1 CPT,RORgamma inh,TDP1 block
Cn1c(/C(C#N)=C/c2cccc(O)c2)nc2ccccc21,.,?,20.6µM,.,.
O=C(O)c1ccc(Cn2nnc3sc4c(c3c2=O)CCCC4)cc1,.,.,.,.,50µM
CCOC(=O)C1=C(CC)OC(N)=C(C#N)C1c1ccc(OC)c(OC)c1OC (stereo not given),.,.,?,.,.
O=C(NCc1ccco1)c1cccc2c1C(=O)c1ccc(/C=C/c3ccccc3)cc1S2(=O)=O,/,23µM,?,/,32µM
O=C(NCc1ccc(F)c(F)c1)C1Cc2c(-c3ccc4c(c3)OCO4)ccnc2O1 (stereo not given),/,2.9µM,2.3µM,/,/
O=C(Nc1c(C(=O)N2CCN(c3ccccc3F)CC2)oc2ccccc12)c1ccc(Br)o1,/,?,18µM,/,.
CCc1ccccc1N1CC(c2nc3ccccc3n2CC(C)C)CC1=O (stereo not given),/,21µM,15µM,/,.
CCc1nn(CCCC(=O)NC2CCCCC2C)c(=O)c2cc3occc3n12 (stereo not given),/,26µM,?,/,/
CO[C@H]1COC(=O)[C@@H](Cc2ccccc2)NC(=O)[C@@H](C)COC(=O)CCC[C@@H]1C,.[10 µM],/,/,.[10 µM],.[21 µM]
Cc1ccc(CNC(=O)C2CC=CCC2C(=O)O)cc1 (stereo not given),.,?,?,.,/
Cc1ccc(NC(=O)C2CCCN(S(=O)(=O)c3ccc4c(c3)CCCC(=O)N4)C2)cc1Cl (stereo not given),/,/,/,/,.
CCCCOCCCNC(=O)C[C@@H]1C[C@@]2(C(=O)OC)CC(C)(C)CC=C2N(Cc2ccco2)C1=O,/,23µM,21µM,/,/
CCCC(=O)Nc1ccc(N2CCN(C(=O)c3cc4ccccc4o3)CC2)cc1,.,?,.,.,/
CCCCCNc1nc2ccccc2nc1NS(=O)(=O)c1cccs1,.,.,.,.,.
c1ccc(-c2nc3c4ccccc4ccn3c2Cc2ccsc2)cc1,/,16.4µM,23.1µM,/,/
COc1ccccc1CNC(=O)CSc1nc(-c2ccccc2)cn1N,.,.,?,.,.
O=C(CSc1nc2ccccc2c2nc3ccccc3n12)NCc1ccco1,.[0.365 µM],23µM,26µM,?,/
CN(c1ccccc1)S(=O)(=O)c1ccc(C(=O)Nc2nnc(C3CC3)s2)cc1,.,.,.,.,.
Cc1ccc(CC(=O)N(Cc2nc(-c3ccc(C)cc3)no2)C(C)C)cc1,/,23µM,?,/,.
CCOC(=O)c1ccc(NC(=O)CN2CCCCC2)cc1,/,.,.,/,/
C/C(=N\Nc1ccc([N+](=O)[O-])cc1)c1cccc(N)c1,.,21µM,?,?,.
O=C(NCc1ccc(OC(F)(F)F)cc1)c1cccc2c1C(=O)c1ccc(N3CCCCC3)cc1S2(=O)=O,/,.,.,/,.
O=C(CBr)N1CCc2ccccc2C(c2ccccc2)C1 (stereo not given),.,2.59µM,2.59µM,?,/
CS(=O)(=O)c1ncc(Cl)c(C(=O)N2CCN(c3cccc(Cl)c3)CC2)n1,/,0.52µM,1µM,/,.
COc1ccc(-n2nnnc2SCC(=O)Nc2ccc3c(c2)OCCO3)cc1OC,.,9.2µM,?,.,.
Cc1ccc(-n2c(=S)[nH]c3sc4c(c3c2=O)CCC4)cc1,3.55µM,.,.,1.12µM,.
NS(=O)(=O)c1ccc(N2C(=O)C3CC=CCC3C2=O)cc1 (stereo not given),.,.,.,.,56µM
CCN1CCN(c2ncc3c(n2)CCN(Cc2sccc2C)C3)CC1,/,23µM,?,/,.
COc1ccccc1-c1ccc2c(c1)C(C)(Cc1ccc(Cl)c(Cl)c1)C(=O)N2 (stereo not given),/,?,21µM,/,/
